Inhibition data for 95 compounds are collected here from PubChem BioAssay AID2315 (National Center for Advancing Translational Sciences (NCATS), 2010).

Out of some 290,000 compounds screened, about 27,000 (9.3%) were called active. Rule as the data show it: active = inhibition mostly above about 28% (no sharp cut-off); inactive = mostly below about 43%. Only a selection was taken, and actives are over-represented in it overall. Where a SMILES comes first, the peptide text is derived from it.

Broadly, the inhibition is the change of the read-out against control, counted positive when it falls.

This experiment in a line: A qHTS for Small Molecule Inhibitors of Shiga Toxin. Also: 0% is about no effect. The following applies: Vero cells, Shiga toxin protein synthesis inhibition reporter; at 38.7 µM, stronger effect = higher value.
Turning to `Cc1cc(C)c2nc(N3CCC(C(=O)NCCN4CCOCC4)CC3)sc2c1`, the inhibition is 17.8% (inactive). For the compound `COc1ccc(-c2csc(NC3OC(=O)c4ccccc43)n2)cc1` (stereo not given), the inhibition is 41.6% (active). On to `CC(=O)NCCc1nc2cc(NC(=O)c3ccccc3)ccc2n1C`, for which the inhibition is 38.3% (inactive). The same measure for `NS(=O)(=O)c1cc(C(=O)NCCOc2ccccc2)c(Cl)cc1Cl`: -6.15% (inactive); for `Cc1cc(N2CCN(c3ccccc3)CC2)nc(N2CCOCC2)n1`: -8.49% (inactive); for `Cc1ccc(C(=O)NC23CC4CC(CC(C4)C2)C3)c(Cl)c1`: 6.22% (inactive). The value for `CCOc1c(OC)cccc1C(=O)NCC1(c2ccccc2)CCCC1` was -6.29% (inactive); that for `COc1ccc(CN2CCCC(C(=O)c3ccc(Cl)cc3)C2)cc1Cn1cncn1` (stereo not given) was -2.03% (inactive).

Regarding `CCCCC(=O)Nc1nnc(S(=O)(=O)N(C)Cc2ccco2)s1`, the inhibition was 10.1% (inactive). The same measure for `COc1ccc(Nc2ncc(F)c(N3CCOCC3)n2)cc1`: 68.5% (active); for `CN(C)CCN=c1cc(-c2ccccc2)oc2ccc(Cl)cc12`: 129% (active); for `O=C1CCC(C(=O)N2CCC(O)(c3ccccc3)CC2)CN1CCc1ccccc1` (stereo not given): -9.01% (inactive). The value for `COc1ccc(C(=O)Nc2cccc(S(C)(=O)=O)c2)cc1` was 21.9% (inactive); that for `C=CCSc1nnc(NC(=O)c2ccc(NC(C)=O)cc2)s1` was 26.6% (inactive). The same measure for `CCC(C)NC(=O)c1c(N)n(/N=C/c2cccs2)c2nc3ccccc3nc12` (stereo not given): 107% (active).

As for `Cc1ccc(F)cc1NC(=O)c1ccc2c(c1)OCO2`, the inhibition is 43.8% (active). The same measure for `CC(=O)Nc1ccc(NS(=O)(=O)c2ccc3c(c2)NC(=O)CC(=O)N3)cc1`: -11.9% (inactive); for `O=C(Nc1ccccc1N1CCOCC1)c1ccc(OCc2cscn2)cc1`: 3.77% (inactive). The value for `CN(Cc1ccccc1)C(=O)C1CCCN(c2ncnc3c2nc2n3CCCCC2)C1` (stereo not given) was 21.9% (inactive); that for `CC[C@H](C)[C@H](NC(=O)[C@H](Cc1cnc[nH]1)NC(=O)[C@@H](N)CCC(=O)O)C(=O)N1CCC[C@H]1C(=O)N[C@@H](C)C(=O)O` (H-EHIPA-OH) was -0.529% (inactive); that for `CC(=O)Nc1ccc(S(=O)(=O)Nc2cc(C)cn(Cc3ccc(C)cc3)c2=O)cc1` was 20.8% (inactive). The same measure for `Cc1cccc(CSc2nnc(Cn3c(=O)sc4ccccc43)n2C)c1`: -3.45% (inactive). For `CC(C)C(=O)Nc1c(O)c2ccccc2[nH]c1=O`, the inhibition is 23.1% (inactive). Turning to `COc1ccc(N2CCN(S(=O)(=O)CCNC(=O)C34CC5CC(CC(C5)C3)C4)CC2)cc1`, the inhibition is -1.41% (inactive). The value for `CCOc1ccc(OCc2cccc(C(=O)N(CC)CC)c2)cc1` was 160% (active). Take `O=C(CCC(=O)c1cccs1)NC1CCCCCC1`: the inhibition is 29.7% (inactive). The same measure for `Nc1ccc(S(=O)(=O)Nc2nccc(/C=C/c3ccc(Br)s3)n2)cc1`: 2.79% (inactive); for `NC(=O)C1CCCN(CC(=O)N2CCN(c3ccccc3)CC2)C1` (stereo not given): -5.2% (inactive); for `O=C(OCC(=O)c1cccs1)C1=COCCO1`: 98.9% (active). The same measure for `O=C(N/N=C/C=C/c1ccco1)c1cccs1`: 104% (active). The value for `Cc1ccc(NC(=O)CCN2C(=O)c3ccccc3C2=O)cc1C` was 7.31% (inactive). For `O=C(NNC(=O)c1ccccc1[N+](=O)[O-])Nc1ccccc1C(F)(F)F`, the inhibition was -6.67% (inactive). The same measure for `COc1cccc(NC(=O)COc2cc(C)cc3oc(=O)cc(C)c23)c1`: -4.63% (inactive). The same measure for `CCc1ccc(OCC(O)CN2CCN(CCO)CC2)cc1` (stereo not given): -8.28% (inactive). The same measure for `COc1ccccc1CSc1nc2ccccc2[nH]1`: 71.9% (active); for `Cc1noc(C)c1COc1ccc2ccc(=O)oc2c1`: -4.36% (inactive). Turning to `COc1ccc(N2CCN(C(=O)c3ccccc3NC(=O)C3=C(C)OCCS3)CC2)cc1`, the inhibition was -21.3% (inactive).

For the compound `CCN(CC(=O)NCc1cccs1)C(=O)c1cccc(S(=O)(=O)Nc2ccccc2OC)c1`, the inhibition is 25.8% (inactive). With `Cc1cc(NC(=O)CCC(=O)N(CC(=O)NCC2CCCO2)c2ccccc2)no1` (stereo not given), the inhibition was -9.61% (inactive).

With `COc1cccc(NC(=O)CS(=O)(=O)c2cn(CC(=O)N3CCOCC3)c3ccccc23)c1`, the inhibition is -10.3% (inactive). The same measure for `O=C(O)CS/C(=C\c1ccc(F)cc1)c1nc2ccccc2s1`: 121% (active). As for `COc1ccc(N(CC(=O)Nc2ccc(F)c(F)c2)S(=O)(=O)c2c(C)[nH]c(=O)[nH]c2=O)cc1`, the inhibition was -5.76% (inactive). The same measure for `O=C(NCCCN1CCOCC1)c1cc(-c2ccc(Cl)cc2)on1`: 23.1% (inactive); for `CCCCCCC(O)(CCN1CCCCC1)c1ccccc1` (stereo not given): -7.11% (inactive). In the case of `Cc1cc(S(=O)(=O)NCc2ccccn2)c(Cl)cc1Cl`, the inhibition was -4.73% (inactive). As to `Cc1ccc(NS(=O)(=O)c2ccc(C(C)(C)C)cc2)cn1`, the inhibition is 1.36% (inactive). Turning to `COc1cccc(OCC(=O)Nc2ccccc2C(N)=O)c1`, the inhibition was 75.1% (active).

Consider `COc1ccc(N(CC(=O)Nc2cccc3ccccc23)S(C)(=O)=O)c(OC)c1`, for which the inhibition is -3.17% (inactive). Turning to `CC(=O)c1cccc(NC(=S)N2CCN(S(C)(=O)=O)CC2)c1`, the inhibition is -3.09% (inactive).

As for `COc1ccc(OC)c(NC(=S)N2CCc3ccccc3C2)c1`, the inhibition was 46.8% (active). In the case of `COc1cc(NS(=O)(=O)c2ccc(NC(=S)NC(=O)c3ccccc3)cc2)nc(OC)n1`, the inhibition is -2.7% (inactive).

With `Cc1ccc(CN(CC(=O)NC2CCCCC2)C(=O)c2csnn2)cc1`, the inhibition is -2.02% (inactive).

Regarding `CC(NCC(=O)Nc1cc(Cl)cc(Cl)c1)c1ccccc1` (stereo not given), the inhibition was -4.69% (inactive).

As to `COc1ccc(C(=O)/C=C/c2ccc(-c3ccccc3)cc2)cc1CSCC(=O)O`, the inhibition is -14.5% (inactive). The value for `O=C(NCCN1CCOCC1)c1ccc(/C=C2\Sc3ccccc3N(Cc3ccc(F)cc3)C2=O)cc1` was -4.17% (inactive); that for `COCCNC(=O)c1snc2ccc(Cl)cc12` was 51.4% (active). The value for `Cc1ccnc(NC(=O)C(C)N2C(=O)c3ccccc3C2=O)c1` (stereo not given) was 16.9% (inactive); that for `CC(C(=O)NCC1CCCCC1)N(C)Cc1cccc(Cl)c1` (stereo not given) was 25.2% (inactive); that for `N/C(=N\OC(=O)CCc1ccccc1)c1ccc(Cl)cc1` was 61% (active). Turning to `c1ccc(CSc2nnc(-c3ccco3)c(-c3ccco3)n2)cc1`, the inhibition was -7.92% (inactive). In the case of `COC(=O)c1sc2ncccc2c1OCc1ccc(Cl)cc1Cl`, the inhibition is 6.72% (inactive).

In the case of `Cc1ccccc1Nc1c(-c2ccccc2)nc2ncccn12`, the inhibition is 19.2% (inactive). The value for `COC(=O)C1CCCCN1C(=O)c1ccc(OC2CCN(C(C)=O)CC2)c(OC)c1` (stereo not given) was 20.4% (inactive); that for `O=C(NC(Cc1ccccc1)C(=O)O)/C(=C\c1ccccc1)NC(=O)c1ccco1` (stereo not given) was -11.9% (inactive); that for `O=C(Nc1ccc2sc3ccccc3c(=O)c2c1)c1ccccc1Cl` was 93.9% (active). Turning to `COc1ccc(CNC(=O)C2CCN(C(=O)c3ccccc3)CC2)cc1`, the inhibition is -21.8% (inactive).

As for `O=C(c1cccs1)N1CCCC(c2nc(-c3ccc(F)cc3)no2)C1` (stereo not given), the inhibition is 82.3% (active). `Cc1c(C(=O)OC(C)C)sc(NC(=O)c2cccnc2)c1C#N`: the inhibition is 30.6% (inactive). For `O=C(Nc1cccc(NC(=O)c2ccccc2[N+](=O)[O-])c1)c1ccccc1Cl`, the inhibition is 30.9% (inactive). With `CC(=O)Cc1nsc(NC(=O)c2ccc(COc3ccc(C)cc3)o2)n1`, the inhibition was -9.97% (inactive).

As to `CCC1C/C(=C/c2cccs2)C(=O)/C(=C/c2cccs2)C1` (stereo not given), the inhibition is -3.18% (inactive). The value for `COc1ccc(SC[C@H](Cc2ccccc2)N2CCN(CCc3ccccc3)CCC2=O)cc1` was -7.36% (inactive); that for `CC(C)c1c(C(=O)N/N=C/c2ccc(-c3ccccc3)cc2)nnn1-c1nonc1N` was -5.37% (inactive). Take `C/C(N)=C(/C#N)C(=O)COC(=O)c1cc(-c2cccc(Br)c2)nc2ccccc12`: the inhibition was 5.3% (inactive).

For the compound `Cc1cc(Cl)c(S(=O)(=O)NCC2CCCO2)cc1OCC(N)=O` (stereo not given), the inhibition is -1.08% (inactive). As for `COc1cccc2c(N/N=C/c3ccco3)cc(C)nc12`, the inhibition was 63.5% (inactive). The same measure for `COc1cccc(NC(=S)NC(=O)c2c(Cl)c(C)nn2C)c1`: 14.4% (active); for `O=S(=O)(Nc1ccc2[nH]ncc2c1)c1ccccc1Cl`: -6.01% (inactive). For the compound `CC(C)N(Cc1nc(-c2ccc3c(c2)OCO3)no1)CC1CCC(=O)N1` (stereo not given), the inhibition was -4.06% (inactive). The value for `COc1ccc(-n2c(-c3ccc(OC)c(OC)c3)n[nH]c2=S)cc1` was -6.08% (inactive); that for `Cc1cc2oc(=O)cc(CN(C)Cc3ccc(OC(F)F)cc3)c2cc1Cl` was 17.5% (inactive); that for `Cc1csc(NC(=O)CSc2nnc(-c3cccnc3)o2)n1` was -20.1% (inactive). The same measure for `CCCOC(=O)Nc1sc2c(c1C(=O)OCC)CCC2`: -17.5% (inactive); for `Cc1nn(C)c(C)c1C(C)NC(=O)c1ccc(OC2CCN(Cc3ccccn3)CC2)cc1` (stereo not given): 8.35% (inactive); for `CCS(=O)(=O)n1nc(-c2ccccc2)nc1SCc1ccccc1`: 115% (active).

For the compound `CSc1ccc(/C=N\NC(=O)COc2ccc(Cl)cc2Br)cc1`, the inhibition is 59.9% (inactive). In the case of `Cc1[nH]c(C)c(S(=O)(=O)N2CCC(C)CC2)c1C(=O)N1CCCC1`, the inhibition is -4.27% (inactive).

In the case of `O=C(Nc1ccccc1C(=O)N1CCCCCC1)c1ccccc1Cl`, the inhibition is -4.45% (inactive). The same measure for `CN(CCC(=O)Nc1cc(S(=O)(=O)N(C)C)ccc1Cl)CC(=O)Nc1ccc(F)cc1`: 1.75% (inactive); for `COC(=O)c1[nH]c2ccccc2c1NC(=O)CN1CCCc2ccccc21`: 25.1% (inactive); for `COC(=O)c1ccc(C(=O)OC)c(NC(=S)N2CCCCC2)c1`: 12.8% (inactive). On to `C/C(=N\NC(=O)c1ccc(C)cc1)C1C(=O)c2ccccc2C1=O`, for which the inhibition was 40.4% (active). The same measure for `CCOC(=O)CCCN1CC(O)=C(c2nc3ccccc3s2)C1=N`: 21.6% (inactive); for `O=C(c1ccco1)N1CCN(c2cccc(Cl)c2)CC1`: 24.3% (active). The value for `CCOc1ccccc1NC(=O)Cn1nnc(C(=O)NCc2cccs2)c1N` was -4% (inactive).
